# Measurements: PubChem BioAssay AID1159580 (chemical genetic matrix, 2015)
# In all, about 5,500 compounds went through this assay and about 2,000 (36%) were called active. Inconclusive results (about 18%) are left out. This is one part of the list. Unmarked numbers belong to inactive results. Cut-off read from the data, not from the text of the source: active = normalized growth mostly below about 0.91 (no sharp cut-off); inconclusive = no clear call, values can overlap the other calls; inactive = mostly above about 0.92.
# Assay: chemical genetic growth profiling, strain panel (AID 1159580);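 note: tested at 20 µM; growth read once vehicle control cultures reached saturation at 30 °C; 1 = growth at the plate median or of vehicle wells; lower values mean less growth of the strain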
# Settings: growth OD
# [1] = S. cerevisiae deletion strains, locus YDL101C, strain DUN1, hits give low values
# [2] = S. cerevisiae deletion strains, locus YHR030C, strain SLT2, hits give low values
# [3] = S. cerevisiae deletion strains, locus YNL322C, strain KRE1, hits give low values
# [4] = S. cerevisiae deletion strains, locus YPL055C, strain LGE1, hits give low values
# [5] = S. cerevisiae deletion strains, locus YPL241C, strain CIN2, hits give low values
structure (smiles),measurement,setting,value
COc1ccc(-c2nc(-c3ccc(-c4ccccc4)cc3)cs2)cc1,normalized growth,"S. cerevisiae deletion strains, locus YAL013W, strain DEP1, hits give low values",1.03
same,normalized growth,"S. cerevisiae deletion strains, locus YBR229C, strain ROT2, hits give low values",1.01
same,normalized growth,[1],1.03
same,normalized growth,"S. cerevisiae deletion strains, locus YDL134C, strain PPH21, hits give low values",0.87 (active)
same,normalized growth,"S. cerevisiae deletion strains, locus YDR150W, strain NUM1, hits give low values",1
same,normalized growth,"S. cerevisiae deletion strains, locus YEL061C, strain CIN8, hits give low values",0.979
same,normalized growth,"S. cerevisiae deletion strains, locus YGR078C, strain PAC10, hits give low values",1.02
same,normalized growth,[2],1.08
same,normalized growth,"S. cerevisiae deletion strains, locus YHR087W, strain rtc3, hits give low values",1
same,normalized growth,"S. cerevisiae deletion strains, locus YJL187C, strain SWE1, hits give low values",0.968
same,normalized growth,"S. cerevisiae deletion strains, locus YJR043C, strain POL32, hits give low values",1.03
same,normalized growth,"S. cerevisiae deletion strains, locus YJR075W, strain HOC1, hits give low values",1.02
same,normalized growth,"S. cerevisiae deletion strains, locus YKL190W, strain CNB1, hits give low values",0.995
same,normalized growth,"S. cerevisiae deletion strains, locus YLR039C, strain RIC1, hits give low values",1.02
same,normalized growth,"S. cerevisiae deletion strains, locus YLR058C, strain SHM2 (second series), hits give low values",1.02
same,normalized growth,"S. cerevisiae deletion strains, locus YLR085C, strain ARP6, hits give low values",1.02
same,normalized growth,"S. cerevisiae deletion strains, locus YLR262C, strain YPT6, hits give low values",1.09
same,normalized growth,"S. cerevisiae deletion strains, locus YML094W, strain GIM5, hits give low values",0.999
same,normalized growth,"S. cerevisiae deletion strains, locus YMR219W, strain ESC1, hits give low values",1.01
same,normalized growth,"S. cerevisiae deletion strains, locus YMR263W, strain SAP30, hits give low values",1.01
same,normalized growth,"S. cerevisiae deletion strains, locus YNL153C, strain GIM3, hits give low values",1.02
same,normalized growth,"S. cerevisiae deletion strains, locus YNL298W, strain CLA4 (second series), hits give low values",1.09
same,normalized growth,[3],1.01
same,normalized growth,"S. cerevisiae deletion strains, locus YNR030W, strain Alg12, hits give low values",1.02
same,normalized growth,[4],1.01
same,normalized growth,[5],1
same,normalized growth,"S. cerevisiae deletion strains, locus YPR135W, strain CTF4, hits give low values",1.14
same,normalized growth,"S. cerevisiae strains, strain wild type, hits give low values",1
CN(C)C/C=C(/c1ccc(Br)cc1)c1cccnc1,normalized growth,"S. cerevisiae deletion strains, locus YAL040C, strain CLN3, hits give low values",0.964
same,normalized growth,"S. cerevisiae deletion strains, locus YCL061C, strain MRC1 (second series), hits give low values",0.999
same,normalized growth,"S. cerevisiae deletion strains, locus YDR363W, strain ESC2, hits give low values",0.984
same,normalized growth,"S. cerevisiae deletion strains, locus YER002W, strain NOP16, hits give low values",0.992
same,normalized growth,"S. cerevisiae deletion strains, locus YMR307W, strain GAS1, hits give low values",1.02
same,normalized growth,"S. cerevisiae deletion strains, locus YNL175C, strain NOP13, hits give low values",0.975
same,normalized growth,"S. cerevisiae deletion strains, locus YNL197C, strain WHI3, hits give low values",1
same,normalized growth,"S. cerevisiae deletion strains, locus YNL224C, strain SQS1, hits give low values",1
same,normalized growth,[3],0.926
same,normalized growth,"S. cerevisiae deletion strains, locus YOR083W, strain WHI5 (second series), hits give low values",0.994
same,normalized growth,[4],0.997
same,normalized growth,[5],0.998
COc1ccc(-c2cn3cc(C)ccc3n2)cc1,normalized growth,"S. cerevisiae deletion strains, locus YAR019C, strain CDC15, hits give low values",0.98
same,normalized growth,"S. cerevisiae deletion strains, locus YBL105C, strain PKC1, hits give low values",0.975
same,normalized growth,"S. cerevisiae deletion strains, locus YBR135W, strain CKS1, hits give low values",0.97
same,normalized growth,"S. cerevisiae deletion strains, locus YBR136W, strain MEC1, hits give low values",0.978
same,normalized growth,"S. cerevisiae deletion strains, locus YBR160W, strain CDC28, hits give low values",0.971
same,normalized growth,"S. cerevisiae deletion strains, locus YDL017W, strain CDC7, hits give low values",0.987
same,normalized growth,"S. cerevisiae deletion strains, locus YDL028C, strain MPS1, hits give low values",0.986
same,normalized growth,[1],0.984
same,normalized growth,"S. cerevisiae deletion strains, locus YDL108W, strain KIN28, hits give low values",0.983
same,normalized growth,"S. cerevisiae deletion strains, locus YDL132W, strain cdc53, hits give low values",0.977
same,normalized growth,"S. cerevisiae deletion strains, locus YDL214C, strain PRR2, hits give low values",0.97
same,normalized growth,"S. cerevisiae deletion strains, locus YDR052C, strain DBF4, hits give low values",0.985
same,normalized growth,"S. cerevisiae deletion strains, locus YDR054C, strain cdc34, hits give low values",0.973
same,normalized growth,"S. cerevisiae deletion strains, locus YDR226W, strain ADK1, hits give low values",0.982
same,normalized growth,"S. cerevisiae deletion strains, locus YDR477W, strain SNF1, hits give low values",0.975
same,normalized growth,"S. cerevisiae deletion strains, locus YER123W, strain YCK3, hits give low values",0.953
same,normalized growth,"S. cerevisiae deletion strains, locus YER133W, strain GLC7, hits give low values",0.981
same,normalized growth,"S. cerevisiae deletion strains, locus YFL009W, strain cdc4, hits give low values",0.98
same,normalized growth,"S. cerevisiae deletion strains, locus YFL029C, strain CAK1, hits give low values",0.973
same,normalized growth,"S. cerevisiae deletion strains, locus YFR003C, strain YPI1, hits give low values",0.98
same,normalized growth,"S. cerevisiae deletion strains, locus YFR019W, strain FAB1, hits give low values",0.981
same,normalized growth,"S. cerevisiae deletion strains, locus YFR028C, strain CDC14, hits give low values",0.975
same,normalized growth,"S. cerevisiae deletion strains, locus YGR040W, strain KSS1, hits give low values",0.966
same,normalized growth,"S. cerevisiae deletion strains, locus YGR052W, strain FMP48, hits give low values",1.07
same,normalized growth,"S. cerevisiae deletion strains, locus YGR092W, strain DBF2, hits give low values",0.937
same,normalized growth,[2],1.01
same,normalized growth,"S. cerevisiae deletion strains, locus YHR079C, strain IRE1, hits give low values",1.02
same,normalized growth,"S. cerevisiae deletion strains, locus YHR082C, strain KSP1, hits give low values",1.04
same,normalized growth,"S. cerevisiae deletion strains, locus YHR205W, strain SCH9, hits give low values",0.963
same,normalized growth,"S. cerevisiae deletion strains, locus YIL147C, strain SLN1, hits give low values",0.983
same,normalized growth,"S. cerevisiae deletion strains, locus YJL095W, strain BCK1, hits give low values",1.02
same,normalized growth,"S. cerevisiae deletion strains, locus YJL128C, strain PBS2, hits give low values",0.943
same,normalized growth,"S. cerevisiae deletion strains, locus YJL157C, strain FAR1, hits give low values",0.968
same,normalized growth,"S. cerevisiae deletion strains, locus YJR016C, strain ILV3, hits give low values",0.979
same,normalized growth,"S. cerevisiae deletion strains, locus YJR066W, strain TOR1 (second series), hits give low values",0.995
same,normalized growth,"S. cerevisiae deletion strains, locus YJR066W, strain TOR1, hits give low values",1.06
same,normalized growth,"S. cerevisiae deletion strains, locus YKL048C, strain ELM1, hits give low values",0.957
same,normalized growth,"S. cerevisiae deletion strains, locus YKL067W, strain YNK1, hits give low values",0.976
same,normalized growth,"S. cerevisiae deletion strains, locus YKL101W, strain HSL1, hits give low values",0.961
same,normalized growth,"S. cerevisiae deletion strains, locus YKL193C, strain SDS22, hits give low values",0.978
same,normalized growth,"S. cerevisiae deletion strains, locus YKL203C, strain TOR2, hits give low values",1.05
same,normalized growth,"S. cerevisiae deletion strains, locus YLR113W, strain HOG1, hits give low values",0.923
same,normalized growth,"S. cerevisiae deletion strains, locus YLR133W, strain CKI1, hits give low values",0.956
same,normalized growth,"S. cerevisiae deletion strains, locus YLR403W, strain SFP1, hits give low values",0.96
same,normalized growth,"S. cerevisiae deletion strains, locus YML070W, strain DAK1, hits give low values",0.956
same,normalized growth,"S. cerevisiae deletion strains, locus YMR001C, strain CDC5, hits give low values",0.977
same,normalized growth,"S. cerevisiae deletion strains, locus YMR205C, strain PFK2 (second series), hits give low values",0.973
same,normalized growth,"S. cerevisiae deletion strains, locus YMR277W, strain FCP1, hits give low values",0.979
same,normalized growth,"S. cerevisiae deletion strains, locus YNL006W, strain LST8, hits give low values",0.995
same,normalized growth,"S. cerevisiae deletion strains, locus YNL020C, strain ARK1, hits give low values",0.963
same,normalized growth,"S. cerevisiae deletion strains, locus YNL161W, strain CBK1, hits give low values",0.971
same,normalized growth,"S. cerevisiae deletion strains, locus YNL183C, strain NPR1, hits give low values",1.02
same,normalized growth,"S. cerevisiae deletion strains, locus YNL207W, strain RIO2, hits give low values",0.977
same,normalized growth,"S. cerevisiae deletion strains, locus YNL222W, strain SSU72, hits give low values",0.975
same,normalized growth,"S. cerevisiae deletion strains, locus YNL307C, strain MCK1 (second series), hits give low values",0.953
same,normalized growth,"S. cerevisiae deletion strains, locus YOL078W, strain AVO1, hits give low values",0.978
same,normalized growth,"S. cerevisiae deletion strains, locus YOL136C, strain PFK27, hits give low values",0.969
same,normalized growth,"S. cerevisiae deletion strains, locus YOR061W, strain CKA2, hits give low values",0.973
same,normalized growth,"S. cerevisiae deletion strains, locus YOR119C, strain RIO1, hits give low values",1.03
same,normalized growth,"S. cerevisiae deletion strains, locus YOR231W, strain MKK1, hits give low values",0.959
same,normalized growth,"S. cerevisiae deletion strains, locus YOR329C, strain SCD5, hits give low values",0.982
same,normalized growth,"S. cerevisiae deletion strains, locus YPL031C, strain PHO85, hits give low values",0.979
same,normalized growth,"S. cerevisiae deletion strains, locus YPL153C, strain RAD53, hits give low values",0.986
same,normalized growth,"S. cerevisiae deletion strains, locus YPL204W, strain HRR25, hits give low values",0.992
same,normalized growth,"S. cerevisiae deletion strains, locus YPL209C, strain IPL1, hits give low values",0.962
same,normalized growth,"S. cerevisiae deletion strains, locus YPL256C, strain CLN2, hits give low values",0.96
same,normalized growth,"S. cerevisiae deletion strains, locus YPR025C, strain CCL1, hits give low values",0.978
same,normalized growth,"S. cerevisiae deletion strains, locus YPR106W, strain ISR1, hits give low values",0.971
same,normalized growth,"S. cerevisiae deletion strains, locus YPR111W, strain DBF20, hits give low values",0.954
same,normalized growth,"S. cerevisiae deletion strains, strain NNK1, hits give low values",0.978
same,normalized growth,"S. cerevisiae deletion strains, strain TSCII, hits give low values",0.972
